In PubChem BioAssay AID588343 (Broad Institute, 2011):
Out of some 1,200 compounds screened, about 650 (54%) were called active. Not shown: some 5% with an inconclusive outcome.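 How the source made its calls: active means signal-lowering curve whose fitted half-maximal concentration is at or below ten times the top valid dose tested; inconclusive means flat curve with 30 to 70% inhibition, or poor fit; inactive means signal increase, flat within 30%, or potency beyond limit.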 The set was probably picked from earlier hits. Not all results are given here. Potency and affinity values are given separately.

Assay: EBV LMP1 TES2 canonical NF-kB signalling blockers – cell-based, HEK293, luciferase, cherry-pick, dose response (AID 588343);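 further: 0% = median of neutral control wells and -100% = MG132 positive control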
Conditions: HEK293 LMP1 TES2 NF-kB luciferase reporter, 16 h; series mostly up to 35 µM; activity change, negative = inhibition: at the top concentration

Activity change, negative = inhibition, inactive:
CC1(C)CN(Cc2ccccc2)C(=O)[C@H]1CC(=O)Nc1ccccc1 -7.78%
CC(C)(C)c1nc2c(s1)CCc1onc(-c3ccc(Br)cc3)c1-2 -1.55%
O=C(O)c1ccc(C=NNC(=O)c2cccc3ccccc23)cc1 -11.7%
CS(=O)(=O)Nc1ccc(C2=NN(S(C)(=O)=O)C(c3ccccc3)C2)cc1 (centres undefined) 8.63%
CC(=O)NC(CCS(C)(=O)=O)C(=O)Nc1ccc(Cl)c(Cl)c1 (centres undefined) -1.94%
Cc1cc(C)c(OCCn2ccnc2)c(C)c1 26.1%
COCCn1c(SCCN2CCOCC2)nc2c1c(=O)[nH]c(=O)n2C 2.32%
CN1CCN(C(=O)C2=C[C@@H](C(C)(C)C)C[C@@H](OCc3ccc(CO)cc3)O2)CC1 7.97%
COC(=O)[C@H](C)[C@H]1C[C@]1(C)[C@H](NC(=O)OCc1ccccc1)c1ccccc1 -3.31%
Cc1nc(C)n(C(C)CNC(=O)c2ccco2)n1 (centres undefined) 10%
O=C1CCCN2N=C(SCC(=O)Nc3ccc(Br)cc3)SC2=N1 16.1%
CSc1nc(C)cc(C)c1C#N -9.57%
CC(=O)c1ccc(-n2nnnc2SCC(=O)N2CCc3ccccc3C2)cc1 -15.1%
CCSc1nnc(NC(=O)CSc2nnc(-c3c[nH]c4ccccc34)n2CC)s1 37.4%
COc1ccc(C(=O)CN(CCC(=O)O)S(=O)(=O)c2ccc([N+](=O)[O-])cc2)cc1 -5.91%
Cc1cccc(S(=O)(=O)N2CCCc3ccccc32)c1 -11.4%
COc1ccc(S(=O)(=O)N2CCN(CC(=O)Nc3cc(OC)cc(OC)c3)CC2)cc1 16.4%
COc1cc(C(c2sc3nc(C)nn3c2O)N2CCc3ccccc3C2)cc(OC)c1OC (centres undefined) -5.62%
O=C(OCc1ccccc1F)c1cc2ccccc2cc1O 17.9%
Nc1cc(=O)[nH]c(SCCSc2cc(Cl)ccc2Cl)n1 -26.3%
OCCN(CCO)CC(O)COCCC12CC3CC(CC(C3)C1)C2 (centres undefined) 22.3%
CN=C1S/C(=C\c2ccc(O)c(Br)c2)C(=O)N1C 5%
CC(=O)OCC(=O)[C@@]1(O)CC[C@H]2[C@@H]3CCC4=CC(=O)CC[C@]4(C)[C@H]3[C@@H](O)C[C@@]21C -18.4%
Cc1cccc(-n2c(O)c(C=Nc3c(C)n(C)n(-c4ccccc4)c3=O)c3ccccc3c2=O)n1 5.7%
O=c1c(O)c(-c2ccc(O)c(O)c2)oc2cc(O)cc(O)c12 17.5%
CN(Cc1ccccc1)c1nc(N)c([N+](=O)[O-])c(NCc2ccccc2)n1 26.4%
COc1ccccc1C(=O)Nc1c[nH]c(=O)[nH]c1=O -8.44%
COc1ccc(N2Cc3cccc(C(=O)NC(C)CCc4ccco4)c3C2=O)cc1 (centres undefined) 2.7%
COc1ccc(N2C(=O)C(Cl)=C(NCc3ccccc3)C2=O)cc1 0.637%
